The text below walks through data of PubChem BioAssay (NCI).

This is part of a sample that, as a whole, favours compounds with a hit. Of some 83,000 tested, about 20% had one in any assay.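 Percent growth is the endpoint: 0 to 100 indicates growth inhibition (40 means 60% inhibition), 0 means no net growth, and negative values indicate cell death.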 Unmarked numbers belong to inactive results. Calls of active or inactive are those of the source. The calls were made as follows: active = growth percent below 10; inactive = the rest.

Among the test systems are HCT-15 colon; HT29 colon; SNB-75 CNS; SNB-19 CNS; U251 CNS; PC-3 prostate; SK-MEL-5 melanoma; UACC-62 melanoma; LOX IMVI melanoma; SK-MEL-28 melanoma; SK-MEL-2 melanoma; EKVX NSCLC; UO-31 renal; TK-10 renal; CAKI-1 renal; A498 renal; CCRF-CEM leukemia; MOLT-4 leukemia; ACHN renal; SN12C renal.
Common to all, as to experiment: NCI-60 one-dose screen, 48 h (100 = growth as untreated, 0 = no growth, -100 = all killed)
Settings in all cases: 10 µM unless noted

Consider `Cc1ccc(C)c(-n2c(-c3ccc(Br)cc3)csc2=NC(=O)c2ccccc2F)c1`, for which the growth in the experiment with HCT-15 colon was 57.9%; with HT29 colon, 55.5%; in the experiment with SNB-75 CNS it was 84.6%; in the experiment on SNB-19 CNS, 93.7%; with U251 CNS, 46.4%; with PC-3 prostate, 22.7%. The growth in the experiment with SK-MEL-5 melanoma was 46.9%; with UACC-62 melanoma, 60.7%; with LOX IMVI melanoma, 76.9%; in the experiment on SK-MEL-28 melanoma, 96.6%; with SK-MEL-2 melanoma, 101%; in the experiment on EKVX NSCLC it was 76.1%. For the same compound, the growth is 108% with UO-31 renal; 116% in the experiment on TK-10 renal; 76.1% with CAKI-1 renal; 80.7% in the experiment with A498 renal; 43.4% with CCRF-CEM leukemia; 30.5% in the experiment on MOLT-4 leukemia.

On to `O=C(O)CCCn1c(SCc2c(Cl)cccc2Cl)nc2ccsc2c1=O`, for which the growth with HCT-15 colon was 30.7%; in the experiment on HT29 colon, 4.21% (active); in the experiment with SNB-75 CNS, -13.8% (active); with SNB-19 CNS, 31%; in the experiment on U251 CNS it was 18.1%; in the experiment on PC-3 prostate it was 14.5%. Moreover, the growth is 16.8% with SK-MEL-5 melanoma; 28.3% in the experiment on UACC-62 melanoma; 28% in the experiment on LOX IMVI melanoma; 57.6% with SK-MEL-28 melanoma; 31.3% with SK-MEL-2 melanoma; 52.2% in the experiment on EKVX NSCLC. Further, the growth was 37.5% in the experiment with UO-31 renal; 48% in the experiment on TK-10 renal; 46.7% in the experiment on ACHN renal; 30.6% in the experiment with CAKI-1 renal; -1.92% (active) in the experiment on A498 renal; 19.6% in the experiment on CCRF-CEM leukemia. The growth with MOLT-4 leukemia was 21.7%.

Take `CCCCCCCCn1ccc2cc(NC(=O)Cn3cc(CN4CCCCCC4)nn3)ccc21`: the growth in the experiment with HCT-15 colon was -65.9% (active); with HT29 colon it was -48.3% (active); with SNB-75 CNS it was 87.5%; in the experiment on SNB-19 CNS, 14.4%; in the experiment with U251 CNS it was -43.6% (active); in the experiment on PC-3 prostate, 40%. Besides, the growth with SK-MEL-5 melanoma is 0.757% (active); in the experiment with UACC-62 melanoma, -70.9% (active); in the experiment with LOX IMVI melanoma it was -90.8% (active); with SK-MEL-28 melanoma, -86.1% (active); in the experiment with SK-MEL-2 melanoma, -66.6% (active); in the experiment on EKVX NSCLC it was 74.1%. In addition, the growth was -87.6% (active) with UO-31 renal; 71.4% in the experiment on TK-10 renal; -36% (active) in the experiment on ACHN renal; -39.9% (active) with CAKI-1 renal; 88.9% in the experiment with A498 renal; 1.06% (active) in the experiment with CCRF-CEM leukemia. Also, the growth in the experiment with MOLT-4 leukemia was -27.5% (active).

For the compound `O=C(O)c1cn(C2CC2)c2cc(N3CCN(C(=O)N/N=C/c4ccccc4)CC3)c(F)cc2c1=O`, the growth with HCT-15 colon was 98.4%; in the experiment on HT29 colon it was 96.9%; in the experiment with SNB-75 CNS, 98.9%; in the experiment with SNB-19 CNS it was 94.7%; in the experiment with U251 CNS it was 101%; in the experiment on PC-3 prostate, 96%. Also, the growth with SK-MEL-5 melanoma was 94.9%; in the experiment on UACC-62 melanoma it was 95.3%; in the experiment with LOX IMVI melanoma, 80.7%; in the experiment on SK-MEL-28 melanoma, 108%; in the experiment with SK-MEL-2 melanoma it was 98.7%; in the experiment with EKVX NSCLC, 101%. For the same compound, the growth is 74% in the experiment on UO-31 renal; 96.5% with TK-10 renal; 101% with ACHN renal; 93.3% with CAKI-1 renal; 109% in the experiment on A498 renal; 96.9% in the experiment on CCRF-CEM leukemia. Besides, the growth in the experiment with MOLT-4 leukemia was 85.4%.

In the case of `COC(=O)C1=Nc2ccc(F)cc2/C1=C\c1sc(Nc2ccc(O)cc2)nc1O`, the growth in the experiment on HCT-15 colon was 74.3%; in the experiment with HT29 colon it was 106%; in the experiment on SNB-75 CNS it was 33.8%; in the experiment with SNB-19 CNS, 45.7%; with U251 CNS it was 46.4%; with PC-3 prostate, 52.1%. Also, the growth with SK-MEL-5 melanoma is 60.3%; in the experiment with UACC-62 melanoma, 34.3%; with LOX IMVI melanoma it was 64%; in the experiment on SK-MEL-28 melanoma it was 66.1%; in the experiment on EKVX NSCLC it was 89.8%; with SN12C renal, 85.7%. Besides, the growth is 62.6% with UO-31 renal; 96.9% in the experiment with TK-10 renal; 84.9% in the experiment on ACHN renal; 55.5% with CAKI-1 renal; 42.4% with A498 renal; 28.2% in the experiment on CCRF-CEM leukemia.

Regarding `COc1ccc2[nH]cc(-c3nc(-c4cn(C)c5ccncc45)cs3)c2c1`, the growth with HCT-15 colon was -47.7% (active); in the experiment on HT29 colon, -33.6% (active); in the experiment with SNB-75 CNS, 110%; with SNB-19 CNS, 14.6%; in the experiment on U251 CNS it was -71.5% (active); in the experiment with PC-3 prostate it was 48.5%. Besides, the growth in the experiment with SK-MEL-5 melanoma was 50.2%; with UACC-62 melanoma it was 101%; with LOX IMVI melanoma, -88.3% (active); with SK-MEL-28 melanoma it was 91.4%; with SK-MEL-2 melanoma, 93%; with EKVX NSCLC, -14.1% (active). Further, the growth is 77.6% with UO-31 renal; 78.6% with TK-10 renal; 83.9% with ACHN renal; 67.2% in the experiment with CAKI-1 renal; 89.1% in the experiment on A498 renal; -20.3% (active) in the experiment on CCRF-CEM leukemia. In addition, in the experiment on MOLT-4 leukemia, the growth was 63%.

Consider `CCN(C(=O)N1CCN(c2cc3c(cc2F)c(=O)c(C(=O)O)cn3C2CC2)CC1)c1nc(-c2ccc(C)cc2)cs1`, for which the growth in the experiment with HCT-15 colon is 8.05% (active); in the experiment with HT29 colon it was 3.55% (active); in the experiment with SNB-75 CNS, 30.5%; in the experiment with SNB-19 CNS, 18.8%; in the experiment with U251 CNS, 16.3%; with PC-3 prostate, 10.8%. For the same compound, the growth in the experiment on SK-MEL-5 melanoma is -32.8% (active); in the experiment on UACC-62 melanoma, -3.01% (active); in the experiment with LOX IMVI melanoma it was 7.36% (active); in the experiment on SK-MEL-28 melanoma it was 34.1%; in the experiment on SK-MEL-2 melanoma, -1.1% (active); in the experiment with EKVX NSCLC, 14.3%. For the same compound, the growth with UO-31 renal is 5.96% (active); in the experiment with TK-10 renal it was 38.3%; in the experiment on ACHN renal, 6.68% (active); in the experiment on CAKI-1 renal, 7.79% (active); in the experiment with A498 renal, -2.94% (active); in the experiment on CCRF-CEM leukemia, 21.4%. Moreover, the growth in the experiment with MOLT-4 leukemia is 14.3%.

`Cn1cc(/C=C2/C(=O)Nc3ccccc32)c2ccccc21`: the growth with HCT-15 colon was 72.9%; in the experiment on HT29 colon it was 95.4%; in the experiment on SNB-75 CNS it was 99.3%; with SNB-19 CNS, 102%; in the experiment with U251 CNS, 78.3%; with PC-3 prostate, 90.2%. Moreover, the growth in the experiment on SK-MEL-5 melanoma is 79.2%; in the experiment on UACC-62 melanoma, 107%; with LOX IMVI melanoma, 92.1%; with SK-MEL-28 melanoma, 101%; with SK-MEL-2 melanoma, 101%; in the experiment on EKVX NSCLC it was 78.2%. Also, the growth with UO-31 renal was 57.9%; in the experiment on TK-10 renal, 119%; in the experiment on ACHN renal it was 83.3%; in the experiment with CAKI-1 renal, 64.8%; with A498 renal, 118%; in the experiment on CCRF-CEM leukemia, 90%. Also, the growth with MOLT-4 leukemia is 82.4%.
